Results taken from PubChem BioAssay (NCATS).
Records with an inconclusive call do not appear. Activity calls are given as the source filed them. Unless noted, calls follow the shape of the dose curve; as a rule, active = well fitted curve in either direction with a large enough effect (not every such curve was filed as active); inconclusive = small, poorly fitted or top-dose-only effect, or another doubt; inactive = flat fitted curve, though single readings scatter.

Experiments:
[1] = AP1 Signaling Pathway (AID 357); conditions: ME-180 AP-1-bla reporter, EGF-induced, beta-lactamase ratio, 5 h; at 17.2 µM (top of the series) unless noted;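 also: ME-180 reporter cells stimulated with EGF at its EC50 level; % is scaled to controls: 0 for no effect and ±100 for the full control effect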
Method in brief: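 Beta-lactamase reporter under AP-1 response element, ME-180 background. Stimulus: EC50 EGF. Compound exposure 5 h, 37 °C. Detection: CCF4, 2.5 h RT, 460/530 nm. Values: AC50 from titration.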

[2] = NFAT Signaling Pathway (AID 444); conditions: Jurkat NFAT-bla M1, carbachol, beta-lactamase ratio, 5 h; at 17.2 µM (top of the series) unless noted;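 also: carbachol stimulus at about its EC50 of 1 µM final; % is scaled to controls: 0 for no effect and ±100 for the full control effect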
Method in brief: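 Read-out: CCF4 FRET ratio (460 nm/530 nm) after 1 h RT dye loading, used for %activity and AC50 from titration series. Cells: Jurkat NFAT-β-lactamase/M1 line, treated with compound plus 1 uM carbachol for 5 h, 37 °C.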

[3] = Stat Signaling Pathway (AID 446); conditions: ME-180 SIE beta-lactamase reporter, IL-6 stimulated, 5 h; at 17.2 µM (top of the series) unless noted;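 also: ME-180 cervical cancer cells given 40 pM IL-6 alongside compound; SIE-controlled beta-lactamase reporter measured as 460/530 nm FRET emission ratio; % is scaled to controls: 0 for no effect and ±100 for the full control effect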
Method in brief: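 ME-180 cells carrying a SIE-driven beta-lactamase reporter are stimulated with 40 pM IL-6 for 5 h at 37C in the presence of compound. The 460/530 nm FRET substrate ratio is read after 2.5 h at RT. Data are normalised to 300 pM IL-6 and to 125 nM JAK inhibitor controls.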

[4] = molecular target: Glucocorticoid receptor (Homo sapiens) (UniProt P04150); experiment: GR-GFP Redistribution (AID 450;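 active = compounds whose dose series gives a full or clear partial fitted curve of increased nuclear translocation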; also: potency is read from the fitted curve at half-maximal effect)
Chain of Glucocorticoid receptor (Homo sapiens) (P04150 whole entry, looked up, the tested form may be a part): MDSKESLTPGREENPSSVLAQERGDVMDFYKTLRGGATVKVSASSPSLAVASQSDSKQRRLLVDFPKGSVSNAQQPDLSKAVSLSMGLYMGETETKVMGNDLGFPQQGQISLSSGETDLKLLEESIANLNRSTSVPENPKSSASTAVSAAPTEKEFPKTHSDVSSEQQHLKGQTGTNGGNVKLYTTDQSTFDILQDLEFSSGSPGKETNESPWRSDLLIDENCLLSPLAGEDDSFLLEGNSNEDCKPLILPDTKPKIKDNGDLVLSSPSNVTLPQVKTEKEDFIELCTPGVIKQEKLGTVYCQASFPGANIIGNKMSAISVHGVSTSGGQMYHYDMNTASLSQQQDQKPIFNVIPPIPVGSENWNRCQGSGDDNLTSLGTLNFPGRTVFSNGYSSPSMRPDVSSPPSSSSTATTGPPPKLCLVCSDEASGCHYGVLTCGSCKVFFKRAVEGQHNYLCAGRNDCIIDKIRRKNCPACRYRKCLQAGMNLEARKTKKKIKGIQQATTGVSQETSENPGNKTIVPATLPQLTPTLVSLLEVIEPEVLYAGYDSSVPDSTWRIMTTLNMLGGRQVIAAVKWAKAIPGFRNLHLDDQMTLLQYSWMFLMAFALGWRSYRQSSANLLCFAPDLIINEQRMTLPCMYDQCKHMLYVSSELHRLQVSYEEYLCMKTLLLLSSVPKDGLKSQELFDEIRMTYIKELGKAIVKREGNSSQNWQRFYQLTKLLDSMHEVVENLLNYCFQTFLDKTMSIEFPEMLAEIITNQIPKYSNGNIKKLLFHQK

[5] = molecular target: Glucocorticoid receptor (Homo sapiens) (UniProt P04150); experiment: GR-EFC Redistribution (AID 451; calls by dose curve; also: potency is read from the fitted curve at half-maximal effect); conditions: CHO-K1 GR-EFC translocation, beta-gal luminescence, 2 h
Method in brief: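 Translocation of GR-ED fusion to nuclear EA restores b-gal, read by luminescence after 1 h room-temperature detection. Engineered CHO-K1 biosensor cells, 1,000/well, exposed 2 h at 37 C to titrations up to 46 uM final.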

[6] = molecular target: Mitogen-activated protein kinase 10 (Mus musculus) (UniProt Q61831); experiment: JNK3 AlphaScreen Assay (AID 530);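 also: kinase came from lysate of stimulated human HepG2 cells; signal reports phosphorylation of biotinylated GST-cJun 1-79 at Ser73 with 10 µM ATP; % is scaled to controls: 0 for no effect and ±100 for the full control effect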
Method in brief: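 Compound titrations were preincubated 15 minutes at room temperature with substrate, antibody and pre-activated JNK3-containing HepG2 lysate. Reactions were started with 10 uM ATP and stopped with EDTA-containing bead buffer for AlphaScreen detection.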

[7] = molecular target: 3',5'-cyclic-AMP phosphodiesterase 4B (Homo sapiens) (UniProt Q07343); experiment: qHTS Assay for Inhibitors of PDE-IV (AID 607; active = well fitted activation curve with a large enough effect in the main read-out, with a control signal flat, not every such curve was filed as active; also: % of control where 0% means no effect)
Chain of 3',5'-cyclic-AMP phosphodiesterase 4B (Homo sapiens) (Q07343 whole entry, looked up): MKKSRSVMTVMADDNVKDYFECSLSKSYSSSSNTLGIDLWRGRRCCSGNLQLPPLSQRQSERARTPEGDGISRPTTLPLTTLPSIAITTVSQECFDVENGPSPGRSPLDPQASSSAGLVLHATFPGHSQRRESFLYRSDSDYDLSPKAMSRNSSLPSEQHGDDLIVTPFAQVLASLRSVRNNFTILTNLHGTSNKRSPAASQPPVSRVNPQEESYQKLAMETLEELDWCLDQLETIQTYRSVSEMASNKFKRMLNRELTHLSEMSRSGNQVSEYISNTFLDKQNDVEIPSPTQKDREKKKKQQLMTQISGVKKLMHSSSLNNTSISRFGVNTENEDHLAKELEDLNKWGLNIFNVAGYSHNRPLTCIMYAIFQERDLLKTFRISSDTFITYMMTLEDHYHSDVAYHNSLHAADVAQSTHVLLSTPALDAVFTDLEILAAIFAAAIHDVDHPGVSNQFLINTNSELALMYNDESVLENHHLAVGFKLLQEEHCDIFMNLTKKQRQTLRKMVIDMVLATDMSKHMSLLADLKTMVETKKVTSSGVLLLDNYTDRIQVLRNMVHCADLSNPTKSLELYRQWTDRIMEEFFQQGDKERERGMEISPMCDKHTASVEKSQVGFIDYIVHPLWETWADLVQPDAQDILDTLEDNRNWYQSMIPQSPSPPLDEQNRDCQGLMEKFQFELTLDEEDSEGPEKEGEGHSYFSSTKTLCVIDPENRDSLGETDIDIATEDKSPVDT
Method in brief: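 HEK293 ACTOne cells with CNG channel (1000/well), endogenous PDE4; membrane potential dye, compounds up to 22.9 uM final. Fluorescence Ex 535/Em 590; RO 20-1724 (100 uM final) as reference.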

[8] = molecular target: Guanine nucleotide-binding protein G(i) subunit alpha-1 (Homo sapiens) (UniProt P63096); experiment: qHTS Assay for Inhibitors of RGS12 GoLoco Motif Activity (Green Fluorophore) (AID 879; active = well fitted curve in the direction sought with a large enough effect; an effect the other way counts as inactive or inconclusive;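 also: 0% = labeled peptide with Gαi1 and full inhibition = labeled peptide alone without protein; negative values mean loss of peptide binding seen as reduced polarization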)
Chain of Guanine nucleotide-binding protein G(i) subunit alpha-1 (Homo sapiens) (P63096 whole entry, looked up): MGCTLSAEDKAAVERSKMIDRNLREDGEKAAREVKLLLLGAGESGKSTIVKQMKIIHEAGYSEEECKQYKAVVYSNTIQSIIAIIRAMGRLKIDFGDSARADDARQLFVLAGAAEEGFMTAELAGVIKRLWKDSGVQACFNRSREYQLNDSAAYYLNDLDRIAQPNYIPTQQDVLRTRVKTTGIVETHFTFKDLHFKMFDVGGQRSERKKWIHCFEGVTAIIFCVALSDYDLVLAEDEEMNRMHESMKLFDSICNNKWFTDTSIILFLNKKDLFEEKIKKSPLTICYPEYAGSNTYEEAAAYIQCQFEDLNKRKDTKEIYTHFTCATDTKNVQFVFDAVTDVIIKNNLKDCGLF
Method in brief: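 Fluorescence polarization assay: 50 nM Gαi1 with 10 nM FITC-labeled RGS12 GoLoco peptide in 10 mM Tris pH 7.5, 150 mM NaCl, 0.1 mM GDP, 0.05% NP40, 10 min at room temperature with compound.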

[9] = qHTS Assay for Identification of Small Molecule Agonists for Thrombopoietin (TPO) Signaling Pathway (AID 917; active = well fitted curve in the direction sought with a large enough effect; an effect the other way counts as inactive or inconclusive; also: % is scaled to controls: 0 for no effect and ±100 for the full control effect)
Method in brief: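 We measured Glycoprotein IIb promoter–luciferase output in IL-3-starved Ba/F3 murine cells expressing the human TPO receptor after 24 hrs at 37 C with compounds and 26 pM TPO.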

[10] = molecular target: Muscarinic acetylcholine receptor M1 (Rattus norvegicus) (UniProt P08482); experiment: qHTS Assay for Antagonists of Acetylcholine Muscarinic M1 Receptor: Kinetic Measurement of Intracellular Calcium Response (AID 943; active = well fitted curve in the direction sought with a large enough effect; an effect the other way counts as inactive or inconclusive;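 also: Fluo-4 calcium signal as peak divided by basal fluorescence over 4 min; nearly all actives have a fitted effect of over 75% in size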)
Chain of Muscarinic acetylcholine receptor M1 (Rattus norvegicus) (P08482 whole entry, looked up): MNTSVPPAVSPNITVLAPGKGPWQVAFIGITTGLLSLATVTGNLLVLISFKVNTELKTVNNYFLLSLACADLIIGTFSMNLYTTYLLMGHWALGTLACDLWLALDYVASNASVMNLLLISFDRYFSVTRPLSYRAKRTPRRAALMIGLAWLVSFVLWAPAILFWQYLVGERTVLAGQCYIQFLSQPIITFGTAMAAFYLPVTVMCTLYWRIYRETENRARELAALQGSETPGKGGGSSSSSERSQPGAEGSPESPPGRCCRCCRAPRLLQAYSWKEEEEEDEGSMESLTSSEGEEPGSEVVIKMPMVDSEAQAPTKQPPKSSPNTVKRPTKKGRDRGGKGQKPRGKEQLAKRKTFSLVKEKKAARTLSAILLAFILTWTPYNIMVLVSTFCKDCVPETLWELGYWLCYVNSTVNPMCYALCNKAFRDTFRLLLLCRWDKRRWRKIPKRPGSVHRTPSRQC
Method in brief: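 Rat M1-CHO cells, 2000/well, overnight → Fluo-4 no-wash dye with probenecid, 1 h 37C → compound 10 min, room temp → basal read 6 s → carbachol EC80 (100 nM) → 4 min kinetic read; peak/basal.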

[11] = molecular target: Muscarinic acetylcholine receptor M1 (Rattus norvegicus) (UniProt P08482); experiment: qHTS Assay for Antagonists of Acetylcholine Muscarinic M1 Receptor: Measurement of IP-One Response (AID 944; active = well fitted curve in the direction sought with a large enough effect; an effect the other way counts as inactive or inconclusive; also: nearly all actives have a fitted effect of over 75% in size)
Method in brief: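 M1-CHO (rat), 2000 cells/well, overnight recovery; cpd 10 min; carbachol EC80 (200 nM), 30 min, HEPES buffer + 50 mM LiCl pH 7.4; IP-One HTRF, Ex 337, Em 620/665 nm.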

[12] = molecular target: Pyruvate kinase (Leishmania mexicana) (UniProt Q27686); experiment: qHTS Validation Assay for Inhibitors of Leishmania Mexicana Pyruvate Kinase (AID 945; active = well fitted curve in the direction sought with a large enough effect; an effect the other way counts as inactive or inconclusive;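 also: 0% = DMSO only neutral control wells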)
Chain of Pyruvate kinase (Leishmania mexicana) (Q27686 2-499 E452W): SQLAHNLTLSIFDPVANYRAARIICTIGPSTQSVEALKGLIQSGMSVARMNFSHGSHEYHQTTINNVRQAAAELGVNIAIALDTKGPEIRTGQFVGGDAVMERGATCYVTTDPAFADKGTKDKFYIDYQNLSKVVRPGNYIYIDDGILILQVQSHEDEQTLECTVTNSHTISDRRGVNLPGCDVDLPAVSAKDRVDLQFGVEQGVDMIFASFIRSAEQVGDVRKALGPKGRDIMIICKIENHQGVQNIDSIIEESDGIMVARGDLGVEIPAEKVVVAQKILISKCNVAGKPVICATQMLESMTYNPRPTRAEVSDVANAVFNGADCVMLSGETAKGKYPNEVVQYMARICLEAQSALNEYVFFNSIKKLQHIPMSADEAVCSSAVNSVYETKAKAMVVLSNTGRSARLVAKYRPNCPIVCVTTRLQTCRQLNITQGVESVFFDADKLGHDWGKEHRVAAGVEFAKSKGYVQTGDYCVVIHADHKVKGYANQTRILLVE
Method in brief: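 Mutant LmPYK (E451W), 0.2 nM, plus 0.5 mM PEP and 0.1 mM ADP in 50 mM imidazole pH 7.2 containing 0.01% Tween 20 and 0.05% BSA. Incubated 1 h at room temperature; luminescence via PKLight, normalized to DMSO.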

[13] = molecular target: Pyruvate kinase PKM (Homo sapiens) (UniProt P14618); experiment: qHTS Assay for Activators of Human Muscle Pyruvate Kinase (AID 954; active = well fitted curve in the direction sought with a large enough effect, not every such curve was filed as active;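 also: 0% = uninhibited enzyme and -100% = no enzyme or full thiadiazolimine inhibition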)
Chain of Pyruvate kinase PKM (Homo sapiens) (P14618 whole entry, looked up): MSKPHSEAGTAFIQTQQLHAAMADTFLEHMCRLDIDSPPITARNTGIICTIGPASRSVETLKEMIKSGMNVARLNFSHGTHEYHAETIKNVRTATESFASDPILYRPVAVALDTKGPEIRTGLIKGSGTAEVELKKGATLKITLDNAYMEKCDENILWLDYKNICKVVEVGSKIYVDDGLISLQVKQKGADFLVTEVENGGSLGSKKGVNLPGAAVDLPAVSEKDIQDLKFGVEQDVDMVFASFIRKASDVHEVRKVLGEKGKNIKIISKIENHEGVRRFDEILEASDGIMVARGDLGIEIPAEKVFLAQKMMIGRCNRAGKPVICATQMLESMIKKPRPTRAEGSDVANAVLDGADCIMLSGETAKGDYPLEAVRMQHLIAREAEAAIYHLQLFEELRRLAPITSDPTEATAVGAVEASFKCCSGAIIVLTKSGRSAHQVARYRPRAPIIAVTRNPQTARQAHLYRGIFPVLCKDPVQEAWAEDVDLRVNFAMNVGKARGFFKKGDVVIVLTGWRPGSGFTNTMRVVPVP
Method in brief: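 Purified human PKM2 (0.1 nM) with 0.5 mM PEP (Km) and 0.1 mM ADP in 50 mM imidazole pH 7.2, KCl, MgCl2, 1 h at room temperature; ATP formed read by coupled luciferase luminescence. Normalized to no-enzyme/110 uM thiadiazolimine inhibition; 0.3 nM enzyme column for activation.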

[14] = molecular target: Alpha-galactosidase A (Homo sapiens) (UniProt P06280); experiment: Counterscreen for Glucocerebrosidase Inhibitors: qHTS Assay for Human alpha-Galactosidase at pH 4.5 (AID 992; active = well fitted curve in the direction sought with a large enough effect; an effect the other way counts as inactive or inconclusive; also: 0% is about no effect)
Chain of Alpha-galactosidase A (Homo sapiens) (P06280 whole entry, looked up): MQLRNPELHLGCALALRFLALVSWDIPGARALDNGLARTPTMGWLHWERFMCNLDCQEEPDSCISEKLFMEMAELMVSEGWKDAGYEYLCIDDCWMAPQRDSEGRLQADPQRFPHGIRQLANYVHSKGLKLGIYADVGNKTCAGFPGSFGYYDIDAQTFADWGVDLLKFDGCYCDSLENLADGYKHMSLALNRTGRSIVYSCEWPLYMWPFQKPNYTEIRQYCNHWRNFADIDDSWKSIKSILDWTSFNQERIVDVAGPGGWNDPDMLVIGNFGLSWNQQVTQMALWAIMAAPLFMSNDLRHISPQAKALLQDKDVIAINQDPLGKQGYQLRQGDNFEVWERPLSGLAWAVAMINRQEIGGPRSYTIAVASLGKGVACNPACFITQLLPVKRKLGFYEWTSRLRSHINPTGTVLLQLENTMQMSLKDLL
Method in brief: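 Human enzyme (2 nM) with 80 uM 4-methylumbelliferyl alpha-D-galactopyranoside in 50 mM citric acid, 0.005% Tween-20, pH 4.5, 20 min at room temperature. Compounds 0.7 nM–77 uM; fluorescence Ex 365/Em 440 after pH 10 stop; AC50 from Hill fits.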

[15] = molecular target: alpha-glucosidase (Oryza sativa, rice) (UniProt Q653V4); experiment: Counterscreen for Glucocerebrosidase Inhibitors: qHTS Assay for Rice alpha-Glucosidase at pH 5.0 (AID 997; active = well fitted curve in the direction sought with a large enough effect; an effect the other way counts as inactive or inconclusive;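 also: 0% = full activity with enzyme and -100% = basal without enzyme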)
Method in brief: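 Rice alpha-glucosidase (4 nM final) with 400 uM 4-methylumbelliferyl-alpha-D-glucopyranoside in citrate buffer pH 5.0, 20 min at room temperature, stopped at pH 10; fluorescence 365/440 nm, compounds 0.7 nM–77 uM, AC50 from Hill fits.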

[16] = molecular target: Ubiquitin carboxyl-terminal hydrolase 1 (Homo sapiens) (UniProt O94782); experiment: Inhibitors of USP1/UAF1: Pilot qHTS (AID 504865; active = well fitted curve in the direction sought with a large enough effect; an effect the other way counts as inactive or inconclusive;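 also: rhodamine fluorescence freed from ubiquitin-rhodamine substrate followed over time; top concentration of the series differs between compounds; % is scaled to controls: 0 for no effect and ±100 for the full control effect; nearly all actives have a fitted effect of over 35% in size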)
Chain of Ubiquitin carboxyl-terminal hydrolase 1 (Homo sapiens) (O94782 whole entry, looked up): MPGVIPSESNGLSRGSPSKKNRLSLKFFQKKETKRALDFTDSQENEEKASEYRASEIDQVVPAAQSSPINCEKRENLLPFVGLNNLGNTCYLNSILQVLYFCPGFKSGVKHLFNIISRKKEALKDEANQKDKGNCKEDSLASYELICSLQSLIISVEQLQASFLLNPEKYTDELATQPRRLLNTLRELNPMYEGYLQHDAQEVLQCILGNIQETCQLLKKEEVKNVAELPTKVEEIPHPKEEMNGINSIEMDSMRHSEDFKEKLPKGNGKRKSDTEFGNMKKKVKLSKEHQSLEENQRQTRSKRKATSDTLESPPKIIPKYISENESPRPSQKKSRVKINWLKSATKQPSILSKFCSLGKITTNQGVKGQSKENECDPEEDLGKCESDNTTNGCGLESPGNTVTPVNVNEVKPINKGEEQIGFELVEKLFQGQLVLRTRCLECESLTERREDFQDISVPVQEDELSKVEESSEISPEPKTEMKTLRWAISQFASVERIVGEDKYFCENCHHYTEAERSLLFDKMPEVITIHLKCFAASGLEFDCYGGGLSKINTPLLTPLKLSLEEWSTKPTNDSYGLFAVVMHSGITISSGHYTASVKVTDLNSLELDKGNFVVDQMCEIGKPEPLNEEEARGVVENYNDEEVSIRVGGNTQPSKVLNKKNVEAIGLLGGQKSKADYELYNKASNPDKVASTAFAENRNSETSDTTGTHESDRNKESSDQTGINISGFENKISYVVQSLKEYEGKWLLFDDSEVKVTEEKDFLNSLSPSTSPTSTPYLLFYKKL
Method in brief: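 Kinetic fluorescence assay: 1nM USP1/UAF1, 15 min compound preincubation, then 150nM Ub-Rho; 480/540 nm.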

[17] = qHTS Assay for Identification of Small Molecule Antagonists for NFkB Signaling Pathway (AID 895; active = well fitted inhibition curve with a large enough effect in the signal ratio, with a control signal flat, not every such curve was filed as active; the % refers to the signal ratio; also: % is scaled to controls: 0 for no effect and ±100 for the full control effect)
Method in brief: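 Beta-lactamase reporter read-out (460 and 530 nm emission ratio, 405 nm excitation, 2 hrs substrate loading RT) after 5 hr stimulation with 10 pM TNF alpha in compound-treated NFkB-bla ME-180 cells in low-serum medium.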

[18] = qHTS Assay for Identification of Small Molecule Agonists for Hypoxia Response Element Signaling Pathway (AID 914; active = well fitted activation curve with a large enough effect in the signal ratio, with a control signal flat, not every such curve was filed as active; the % refers to the signal ratio; also: % of control where 0% means no effect); conditions: ME-180 (cervical carcinoma) HRE-bla reporter, beta-lactamase ratio, CoCl2, 17 h; activation: active compounds read high
Method in brief: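 Reporter activity (beta-lactamase, CCF4 460nm/530nm ratio) in HRE-bla ME-180 cells is recorded after 17 h compound exposure with EC50 CoCl2 at 37 degrees Celsius. AC50 values come from titration data.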

Nc1cc(S(N)(=O)=O)ccc1SSc1ccc(S(N)(=O)=O)cc1N
inactive: activity change, negative = inhibition [1] 19.2% [at 7.69 µM] | activity change, negative = inhibition [2] -0.508% [at 7.69 µM] | activity, negative = inhibition [3] -1.82% [at 7.69 µM] | Potency [4] > 46 µM | Potency [5] > 9.22 µM | activity change, negative = inhibition [6] -4.44% [at 11.4 µM] | Potency [7]

O=C(O)C[C@@H]1CCCc2ccccc2[C@H]1O
inactive: activity change, negative = inhibition [1] 1.66% [at 38 µM] | activity change, negative = inhibition [2] 2.27% [at 38 µM] | activity, negative = inhibition [3] -11.9% [at 38 µM] | Potency [4] > 46 µM | Potency [5] > 46 µM | Potency [6] | Potency [7] | outcome [8] | Potency [9] | Potency [10] | Potency [11] | Potency [12] | outcome [13] | outcome [14] | outcome [15]

CN(C)C(=O)c1ccc(-c2ccc3ncnc(NC4CC4)c3c2)cc1
inactive: activity change, negative = inhibition [1] -22.9% [at 7.69 µM] | activity change, negative = inhibition [2] 12.3% [at 7.69 µM] | activity, negative = inhibition [3] -3.61% [at 7.69 µM] | Potency [4] > 46 µM | Potency [5] > 46 µM | Potency [6] | Potency [7] | Potency [16]

CC(=O)N[C@H](Cc1c[nH]c2ccccc12)C(=O)O
inactive: activity change, negative = inhibition [1] 3.17% [at 7.69 µM] | activity change, negative = inhibition [2] 4.78% [at 7.69 µM] | activity, negative = inhibition [3] 14.4% [at 7.69 µM] | Potency [4] > 46 µM | Potency [5] > 9.22 µM | activity change, negative = inhibition [6] 4.22% [at 11.4 µM] | Potency [7]

O=c1[nH]c(=O)n([C@H]2C[C@H](O)[C@H](CO)O2)cc1/C=C\Br
inactive: activity change, negative = inhibition [1] -6.02% [at 38 µM] | activity change, negative = inhibition [2] 3.97% [at 38 µM] | activity, negative = inhibition [3] 6.62% [at 38 µM] | Potency [4] > 46 µM | Potency [5] > 46 µM | Potency [6] | Potency [7] | outcome [8] | Potency [17] | activation [18] 0.219% | Potency [9] | Potency [10] | Potency [11] | Potency [12] | outcome [13] | outcome [14] | outcome [15]

O=C(CC1SC2=NCCN2C1=O)Nc1ccccc1 (stereo not drawn)
inactive: activity change, negative = inhibition [1] 4.21% | activity change, negative = inhibition [2] 19% | activity, negative = inhibition [3] -5.25% | Potency [4] > 20.6 µM
